PRMT1 inh: PRMT1 (human) inhibition, primary screen; Q99873; recombinant PRMT1, activity-based probe fluorescence polarization; inhibition, % at 2.79 µM; 1.3% of 370,000 active; AID 652257;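 active = inhibition above about 21% made by adding two undisclosed values, limit read from the data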
Target sequence (Q99873 whole entry, looked up): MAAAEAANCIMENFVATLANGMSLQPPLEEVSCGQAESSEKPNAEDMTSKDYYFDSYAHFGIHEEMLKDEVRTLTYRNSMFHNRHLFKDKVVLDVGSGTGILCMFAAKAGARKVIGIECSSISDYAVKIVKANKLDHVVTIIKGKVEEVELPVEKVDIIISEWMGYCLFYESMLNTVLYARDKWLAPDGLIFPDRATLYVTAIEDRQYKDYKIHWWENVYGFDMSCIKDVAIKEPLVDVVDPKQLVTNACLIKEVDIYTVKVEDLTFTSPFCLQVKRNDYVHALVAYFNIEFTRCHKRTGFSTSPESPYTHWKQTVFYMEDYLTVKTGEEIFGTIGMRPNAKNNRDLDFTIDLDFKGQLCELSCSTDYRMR
ABHD5-PLIN5 inh: blocks binding of human ABHD5 to perilipin-5 | Split G. princeps luciferase complementation, luminescence, 4 h | inhibition, % at 4 µM | 0.78% of 360,000 active | AID 602281;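 active = inhibition above the mean inhibition across every tested compound plus 3 SD, cut at about 22% in these data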;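 also: 0% = DMSO only wells and the 100% control is not disclosed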
LEDGF integ inh: blocks HIV-1 LEDGF/p75-dependent DNA integration | TR-FRET IN-LEDGF/p75 DNA integration, Eu/Cy5 | inhibition, % at 3.7 µM | AID 743269 | 0.64% of 370,000 active;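 active = inhibition above the screen-wide mean plus 3 SD, cut at about 13% in these data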;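 also: signal is the Cy5 over europium emission ratio at 671 and 618 nm; 0% = plate median of compound wells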
rCAG RNA binder: r(CAG) repeat RNA binding | TO-PRO-1 dye displacement fluorescence | inhibition, % at 3 µM | 1.3% of 370,000 active;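 active = inhibition above the plate cutoff, the mean of all test compounds on that plate plus 3 SD, cut at about 35% in these data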;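 also: 0% = DMSO alone and 100% = 100 µM mitoxantrone as full dye displacement; higher means more dye released from RNA so lower well fluorescence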
MBD2 inh: MBD2-methylated oligo binding inhibition; Q9UBB5; TR-FRET, MBD2 binding to methylated oligonucleotide; inhibition, % at 4.4 µM; 0.31% of 370,000 active; AID 686964; in the data active = inhibition above about 13%
UHRF1 binding: blocks human UHRF1 binding to methylated DNA; Q96T88; UHRF1 binding to methylated oligo, TR-FRET; inhibition, % at 4.4 µM; 0.75% of 370,000 active; AID 687016; in the data active = inhibition above about 21%;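 also: UHRF1 SRA domain binding a hemimethylated CpG hairpin DNA probe; 0% = median of test compound wells and 100% = reference inhibitor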
rCAG binder conf: r(CAG) RNA repeat binding, confirmation; shares compounds with rCAG RNA binder; TO-PRO-1 dye displacement fluorescence; inhibition, % at 3 µM; 70% of 4,300 active;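 active = inhibition above a per-plate cutoff, the mean inhibition of sample wells plus 3 SD, cut at about 35% in these data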;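 also: loss of TO-PRO-1 fluorescence as compound displaces dye from 1x1 AA loop RNA; 0% = DMSO only wells and 100% = 100 µM mitoxantrone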
DNA CAG counter: disrupts DNA CAG TO-PRO-1 complex, flagging rCAG hits | d(CAG) DNA oligo TO-PRO-1 dye displacement, fluorescence | shares compounds with rCAG RNA binder | 94% of 4,300 active | inhibition, % at 3 µM | AID 652068;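 active = inhibition above its plate's cutoff, the mean test-well inhibition plus 3 SD, cut at about 4.8% in these data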;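 also: 0% = DNA dye mix with DMSO and 100% = 100 µM mitoxantrone; hits displace the dye from DNA and so lower well fluorescence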
* = called active by the depositor; . = no result given. Only some compounds are listed: those with a hit (about 4.1% of all), similar ones and a draw of the others.

SMILES	PRMT1 inh	ABHD5-PLIN5 inh	LEDGF integ inh	rCAG RNA binder	MBD2 inh	UHRF1 binding	rCAG binder conf	DNA CAG counter
COC(=O)[C@]12C[C@H](CC(=O)NCc3cccs3)C(=O)N(CCC3=CCCCC3)C1=C[C@H](COCc1ccccc1)O[C@@H]2C	-3.5	.	-1.6	7.7	-0.9	-2.6	.	.
Cc1cccc(C)c1N/C=C/c1onc(C)c1[N+](=O)[O-]	-0.4	4.7	1.7	0.7	10.3	-1.9	.	.
COC(=O)[C@]12C[C@H](CC(=O)NCc3ccccc3)C(=O)N(Cc3cccc4ccccc34)C1=C[C@H](C(C)(C)C)O[C@@H]2C	4.7	.	1.2	5.5	7.4	1.2	.	.
N#Cc1ccc(NC(=O)OC2CC3CC2[C@H]2CCCCN2C3)cc1 (some centres not stated)	-1.6	.	1.4	10.0	0.2	-0.8	.	.
CN1C(=O)C[C@@](C#N)(C(=O)NCc2ccc3c(c2)OCO3)[C@H]1c1ccccc1	-1.5	.	3.2	-0.6	0.5	0.2	.	.
N#CC1=C(N)SC(N)=C(C#N)C1C1CC=CCC1 (configuration not stated)	10.2	-3.2	-2.3	1.3	1.6	-1.0	.	.
O=C(CSC1=NS(=O)(=O)c2cc(Cl)ccc2N1)Nc1cccc(F)c1	-1.8	-0.5	4.5	60.2*	4.8	-2.3	41.7*	11.6*
O=C(O)c1cccc2c1C(=O)c1ccccc1-2	-2.7	-1.0	4.6	2.2	-2.7	0.1	.	.
NC(CCc1ccccc1)c1csc(NC(=O)Nc2cccc(C(F)(F)F)c2)n1 (configuration not stated)	1.3	-6.5	1.5	39.8*	0.0	0.3	21.6	2.6
O=C(O)/C=C\C(=O)Nc1ccccc1C#Cc1ccccc1	14.5	1.4	-2.3	5.5	-1.9	-3.7	.	.
CCCCCc1cccc2[nH]cc(-c3ccccc3)c12	2.9	.	-2.0	3.7	3.2	-1.0	.	.
O=C(O)c1ccc(N/N=C/c2ccc(-c3ccc(Br)cc3)o2)cc1	8.0	1.1	12.0	48.7*	2.0	4.3	49.4*	14.0*
Cc1cc(O)cc(=O)n1-c1cccc(C(F)(F)F)c1	5.6	.	0.2	1.1	2.9	4.6	.	.
O=C(O)c1ccc(N/N=C/c2ccc(-c3ccccc3Cl)o2)cc1	1.8	-1.5	-2.1	64.7*	-1.8	1.0	41.4*	11.3*
CCC(NC(=O)Cc1c(C)c2ccc(OC)c(C)c2oc1=O)C(=O)NC(Cc1ccc(Cl)cc1)C(=O)O (configuration not stated)	-1.9	-1.6	0.3	35.6*	1.2	-0.2	40.8*	8.8*
Cc1ccc(S(=O)(=O)/N=C2/NC(=O)/C(=C/c3ccccn3)S2)cc1	-1.9	8.2	-4.3	44.6*	0.4	-2.8	37.3*	10.2*
CC1(C)Cc2c(C#N)c(NCC3CCCO3)nc(-c3ccco3)c2CO1 (configuration not stated)	16.1	16.2	-2.1	7.5	-4.5	-1.6	.	.
O=C(NCC1CCCO1)c1sc(=S)n2c1[nH]c(=O)c1ccc(C(=O)N3CCCCC3)cc12 (configuration not stated)	5.0	5.0	0.2	81.3*	-7.7	-2.4	84.1*	39.5*
C[C@@H]1C[C@H](O)CCCCCC(=O)Cc2cc(O)cc(O)c2C(=O)O1	-1.1	.	1.1	2.8	0.2	1.0	.	.
O=C(O)c1ccc(Nc2nc(-c3ccccc3)nc3ccccc23)cc1	2.0	-11.1	8.6	36.6*	-7.2	0.5	22.8	5.5*
Cc1cc(/C=C2/C(=N)N3C(=NC2=O)SN=C3S(C)(=O)=O)c(C)n1-c1ccc(F)cc1	7.0	3.2	-0.9	68.6*	0.0	-5.0	79.2*	46.5*
Cc1cccc(-n2ccc(=O)c(C(=O)Nc3ccc(S(=O)(=O)Nc4nccs4)cc3)n2)c1	-3.6	-1.5	-1.9	65.0*	-0.8	-1.3	13.7	6.0*
CC(C)C(Sc1nc(-c2ccccc2)cc(-c2ccccc2)c1C#N)C(=O)O (configuration not stated)	-0.4	-4.1	9.1	83.2*	-8.7	-1.2	85.7*	51.3*
COc1ccc(-c2coc3cc4oc(=O)c(CC(=O)O)c(C)c4cc23)cc1	3.1	0.2	1.0	3.0	6.8	-0.7	.	.
CC(C)C(N)c1csc(NC(=O)Nc2ccc(OC(F)(F)F)cc2)n1 (configuration not stated)	-2.6	-5.0	4.0	40.1*	6.6	1.2	25.5	2.2
SMILES	PRMT1 inh	ABHD5-PLIN5 inh	LEDGF integ inh	rCAG RNA binder	MBD2 inh	UHRF1 binding	rCAG binder conf	DNA CAG counter
CCN(CC)S(=O)(=O)c1ccc(NC(=O)c2ccc(Sc3nncn3C)c([N+](=O)[O-])c2)cc1	-0.4	10.3	-3.5	35.8*	0.6	1.6	12.6	5.8*
O=C1CS(=O)(=O)N(Cc2cccc(F)c2)c2ccc(Br)cc21	3.1	-7.1	-1.1	52.4*	2.1	-1.4	27.4	13.9*
COc1cc(Br)cc(/C=C/c2ccc3cccc(O)c3n2)c1O	1.5	-13.2	0.4	35.9*	-3.0	-1.8	28.5	12.6*
COc1ccc(NC(=O)CSc2cn[nH]n2)c(OC)c1	-2.1	4.4	-1.3	-1.4	1.7	0.4	.	.
O=C(O)CCn1cc(/C=C2\NC(=S)N(c3ccccc3)C2=O)c(-c2ccc(Br)cc2)n1	6.1	-1.0	-2.8	41.0*	0.2	1.2	38.8*	9.4*
Cc1cccc(C)c1-n1cccc1/C=C1/C(=N)N2C(=NC1=O)SN=C2S(C)(=O)=O	0.0	-2.2	8.5	88.4*	-0.4	4.6	85.1*	59.3*
OCCN1CN(c2ccccc2)C(=S)N(c2ccccc2)C1	6.7	.	-1.9	0.6	-0.5	2.4	.	.
CN(C)S(=O)(=O)c1cccc(NC(=O)c2ccc(Sc3nncn3C)c([N+](=O)[O-])c2)c1	-1.9	0.8	-2.2	13.8	-0.6	0.0	.	.
CC(=O)c1ccc(OCc2c(-c3ccccc3)nnn2CC(=O)NS(=O)(=O)c2ccccc2C)cc1	-3.5	-10.4	2.4	52.0*	-4.7	-2.9	48.8*	14.2*
CCC(c1nnnn1Cc1ccco1)N(CCc1ccccc1)Cc1cc2cc(C)ccc2[nH]c1=O (configuration not stated)	18.9	17.8	4.4	20.6	-1.7	-6.9	.	.
O=C(O)CCn1cc(C2CC(c3ccccc3)=NN2c2ccccc2)c(-c2ccccc2)n1 (configuration not stated)	1.5	-2.9	0.5	54.9*	0.0	0.4	61.6*	21.7*
CC(=O)[C@H]1CC[C@H]2[C@@H]3CC=C4C[C@@H](OS(=O)(=O)O)CC[C@]4(C)[C@H]3CC[C@]12C	-1.5	-1.1	6.5	39.3*	3.1	1.0	39.2*	9.8*
COc1ccc(-c2sc3ccccc3c2/C=C/c2ccc(N)cc2)cc1	-2.0	4.7	-4.2	7.1	-0.7	-0.6	.	.
Cc1cc(C)nc(NC(=S)N2CCN(c3ccc(Cl)c(Cl)c3)CC2)c1	1.2	.	3.9	.	2.9	-1.2	.	.
CCc1ccc(CCNC(=O)OC2CC3CC2[C@H]2CCCCN2[C@H]3Cc2ccccc2)cc1 (some centres not stated)	-0.4	.	-2.5	3.1	2.7	1.0	.	.
